Test systems include NCI-H23 lung; NCI-H322M lung; HOP-62 NSCLC; HOP-92 NSCLC; NCI-H522 lung; A549/ATCC NSCLC; 786-0 renal; COLO 205 colon; DU-145 prostate; K-562 leukemia; MALME-3M melanoma; MDA-MB-231 breast; RXF 393 renal; SF-268 CNS; SF-295 CNS; SF-539 CNS; UACC-257 melanoma; M14 melanoma; HCT-15 colon.
Holding throughout (assay): NCI-60 one-dose screen, 48 h (100 = growth as untreated, 0 = no growth, -100 = all killed)
Holding throughout (conditions): 10 µM unless noted

This is part of a sample that, as a whole, favours compounds with a hit. Of some 83,000 tested, about 20% had one in any assay.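 Each cell line was grown in a 96-well plate and treated with one concentration of compound for 48 hours. Values below 10 were considered active.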 Values without a mark were called inactive. Calls of active or inactive are those of the source.

Take `COc1cc(/C=C/C(=O)c2c(C)nc3ccccc3c2/C=C/c2ccccc2)cc(OC)c1OC`: the growth with NCI-H23 lung is 10.9%; with NCI-H322M lung, 21%; in the assay with HOP-62 NSCLC, 22.2%; in the assay with HOP-92 NSCLC, 14.6%; in the assay on NCI-H522 lung, -21% (active); in the assay with A549/ATCC NSCLC it was 8.71% (active). For the same molecule, the growth was 18.2% with 786-0 renal; 4.78% (active) in the assay on COLO 205 colon; -0.597% (active) in the assay with DU-145 prostate; 6.02% (active) in the assay with K-562 leukemia; 36.3% with MALME-3M melanoma; -0.432% (active) in the assay with MDA-MB-231 breast. In addition, the growth in the assay on RXF 393 renal was -17.2% (active); in the assay with SF-268 CNS, 25.9%; with SF-295 CNS, 29.8%; in the assay on SF-539 CNS, 1.35% (active); with UACC-257 melanoma, 42.1%; in the assay on M14 melanoma, -6.24% (active). For the same molecule, the growth in the assay with HCT-15 colon was -6.23% (active).

For the molecule `COc1ccc(N(C)c2nc(N)nc3sc4c(c23)CCCC4)cc1`, the growth with NCI-H23 lung is 19.3%; in the assay with NCI-H322M lung, 52.6%; in the assay on HOP-62 NSCLC, 28.3%; in the assay with HOP-92 NSCLC it was 36.5%; in the assay on NCI-H522 lung it was -13.7% (active); in the assay with A549/ATCC NSCLC, 15.4%. Moreover, the growth in the assay on 786-0 renal was 26.4%; in the assay on COLO 205 colon, -60.3% (active); in the assay on DU-145 prostate, 0.729% (active); in the assay on K-562 leukemia, 7.85% (active); in the assay with MALME-3M melanoma it was 50.1%; in the assay with MDA-MB-231 breast it was 25.5%. The growth with RXF 393 renal was 46.6%; with SF-268 CNS, 30%; in the assay with SF-295 CNS, 14.5%; in the assay on SF-539 CNS, -6.54% (active); in the assay on UACC-257 melanoma, 39%; with M14 melanoma it was 1.13% (active). Further, the growth in the assay on HCT-15 colon was 4.87% (active).

For `CCOc1cc2c(cc1OCC)C(c1cc(C)c(O)c(C)c1)NCC2` (stereo unspecified), the growth in the assay with NCI-H23 lung is 100%; in the assay with NCI-H322M lung it was 92.2%; with HOP-62 NSCLC, 107%; with HOP-92 NSCLC it was 88.5%; with NCI-H522 lung, 91%; in the assay with A549/ATCC NSCLC it was 95.5%. Besides, the growth in the assay on 786-0 renal is 94.3%; in the assay with COLO 205 colon, 106%; in the assay with DU-145 prostate, 111%; in the assay on K-562 leukemia it was 78.6%; in the assay with MALME-3M melanoma it was 99.1%; in the assay with MDA-MB-231 breast, 95.7%. Besides, the growth was 99.4% with RXF 393 renal; 103% in the assay with SF-268 CNS; 93.1% in the assay with SF-295 CNS; 109% in the assay on SF-539 CNS; 94.3% in the assay on UACC-257 melanoma; 98.5% in the assay on M14 melanoma. Besides, in the assay with HCT-15 colon, the growth is 91.2%.

With `CN1CCN(Cc2ccc(C(=O)Nc3cncc(C#Cc4cnc5cccnn45)c3)cc2C(F)(F)F)CC1`, the growth was 47.5% with NCI-H23 lung; 54.4% with NCI-H322M lung; 70.9% in the assay with HOP-62 NSCLC; 34.4% in the assay with HOP-92 NSCLC; 40.2% with NCI-H522 lung; 58.5% in the assay on A549/ATCC NSCLC. The growth with 786-0 renal was 57.2%; with COLO 205 colon, 39.3%; in the assay with DU-145 prostate, 36.1%; in the assay with K-562 leukemia, 6.75% (active); with MALME-3M melanoma, 28.3%; in the assay on MDA-MB-231 breast, 41%. For the same molecule, the growth with RXF 393 renal was 50.5%; in the assay on SF-268 CNS, 60.3%; in the assay with SF-295 CNS it was 80.2%; in the assay with SF-539 CNS, 32.9%; in the assay on UACC-257 melanoma, 19.2%; in the assay with M14 melanoma, 34.4%. The growth with HCT-15 colon is 38.8%.

As for `CCN1C(=O)N(CC)C2C1NN=c1s/c(=C3\C(=O)N(C(C)C)c4ccccc43)c(=O)n12` (stereo unspecified), the growth with NCI-H23 lung is 28.8%; in the assay with NCI-H322M lung, 52.6%; in the assay on HOP-62 NSCLC, 38.7%; with HOP-92 NSCLC, 54%; in the assay with NCI-H522 lung, -3.38% (active); in the assay on A549/ATCC NSCLC, 16.5%. For the same molecule, the growth is 30.6% in the assay on 786-0 renal; -16% (active) in the assay with COLO 205 colon; 3.71% (active) in the assay with DU-145 prostate; 7.46% (active) in the assay with K-562 leukemia; 64.6% in the assay with MALME-3M melanoma; 11.3% with MDA-MB-231 breast. The growth is 35.5% in the assay on RXF 393 renal; 25.2% with SF-268 CNS; 5.01% (active) with SF-295 CNS; -13.2% (active) in the assay on SF-539 CNS; 57.1% in the assay with UACC-257 melanoma; 18.9% in the assay on M14 melanoma. Besides, in the assay with HCT-15 colon, the growth is 12.4%.

With `O=C(Nc1ccc(N2CCNCC2)cc1)c1[nH]ncc1Nc1ncnc2sc3c(c12)CCC3`, the growth in the assay with NCI-H23 lung is -68.6% (active); in the assay with NCI-H322M lung, -33.2% (active); with HOP-62 NSCLC, -76.2% (active); in the assay on HOP-92 NSCLC, -56.7% (active); in the assay with NCI-H522 lung, -50.3% (active); in the assay on A549/ATCC NSCLC, -71.4% (active). For the same molecule, the growth was -81.4% (active) with 786-0 renal; -77.2% (active) in the assay with COLO 205 colon; -92.4% (active) with DU-145 prostate; -62.7% (active) in the assay with K-562 leukemia; -75.9% (active) in the assay on MALME-3M melanoma; -84.9% (active) in the assay on MDA-MB-231 breast. The growth was -90.8% (active) in the assay with RXF 393 renal; -72.3% (active) in the assay with SF-268 CNS; -77.2% (active) in the assay with SF-295 CNS; -98.8% (active) in the assay on SF-539 CNS; 26% with UACC-257 melanoma; -91.1% (active) in the assay with M14 melanoma. In addition, in the assay on HCT-15 colon, the growth is -85.7% (active).

Turning to `O=C(Nc1ccc(N2CCNCC2)cc1)c1[nH]ncc1Nc1cc(C2CC2)ncn1`, the growth in the assay with NCI-H23 lung is 44.3%; in the assay on NCI-H322M lung it was 37.6%; with HOP-62 NSCLC, 66.4%; in the assay on HOP-92 NSCLC, 78.1%; in the assay with NCI-H522 lung, 25.2%; in the assay on A549/ATCC NSCLC, 33.2%. The growth with 786-0 renal was 56.7%; in the assay with COLO 205 colon it was 24%; in the assay on DU-145 prostate, 70.6%; in the assay on K-562 leukemia, 24.2%; with MALME-3M melanoma, 61.5%; in the assay on MDA-MB-231 breast it was 81.1%. Moreover, the growth with RXF 393 renal was 46.5%; with SF-268 CNS it was 60%; in the assay with SF-295 CNS, 76.9%; with SF-539 CNS, 46.1%; in the assay on UACC-257 melanoma, 75.9%; in the assay with M14 melanoma, 45.3%. The growth in the assay with HCT-15 colon was 35.6%.

For the molecule `Cc1cccc2c(=O)c3c(sc12)c(NCCN)nc1ccccc13`, the growth in the assay with NCI-H23 lung is -13.2% (active); in the assay with NCI-H322M lung it was -38.3% (active); with HOP-62 NSCLC, -64.6% (active); in the assay with HOP-92 NSCLC, 27.7%; in the assay on NCI-H522 lung, -56.3% (active); in the assay with A549/ATCC NSCLC it was -75.2% (active). In addition, the growth in the assay with 786-0 renal was -37.4% (active); with DU-145 prostate, -87.9% (active); with K-562 leukemia, -45.2% (active); in the assay with MALME-3M melanoma, -74.2% (active); in the assay with MDA-MB-231 breast, -75.6% (active); in the assay on RXF 393 renal, 34.1%. Also, the growth with SF-268 CNS is 6.22% (active); in the assay on SF-295 CNS, -75.3% (active); in the assay with SF-539 CNS, -85.7% (active); in the assay on UACC-257 melanoma, -17.6% (active); in the assay on M14 melanoma, -75.7% (active); with HCT-15 colon, -79.9% (active).

The values are drawn from PubChem BioAssay (NCI).
